Bioassay records (PubChem)
hcDAF12 agonist – activators of H. contortus DAF-12 nuclear receptor; HEK293 hcDAF-12 lit1-tk-luc reporter, luminescence; 0% DMSO, 100% Δ7-dafachronic acid; activation, % at 6.8 µM; 1.4% of 370,000 active;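 active = activation above the mean of all tested compounds plus 3 SD, cut at about 5.5% in these data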;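 note: 100% = response to 3 µM Δ7-dafachronic acid high control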
hgDAF-12 ag – agonists of H. glycines DAF-12 nuclear receptor. HEK293 GAL4-hgDAF12 UAS-luciferase reporter, agonist luminescence; normalized to butyrate control. 1.8% of 370,000 active. activation, % at 6.8 µM;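 active = activation above a cutoff set at the mean of all screened compounds plus 3 SD, cut at about 10% in these data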;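 note: 0% = DMSO wells and 100% = sodium butyrate wells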
ssDAF-12 act – S. stercoralis DAF-12 activation, primary screen. 1% of 370,000 active. AID 652126. HEK293 ssDAF-12/GRIP1 lit1-tk-luc reporter, luminescence; % of 3 µM dafachronic acid response. activation, % at 6.8 µM;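 active = activation above the mean over all tested compounds plus 3 SD, cut at about 0.9% in these data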;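 note: 0% = DMSO-only wells and 100% = 3 µM delta7-dafachronic acid wells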
DAX1 inh-1 – inhibits human nuclear receptor DAX1. P51843. HEK293 Gal4-DAX1 luciferase reporter, luminescence. inhibition, % at 6.75 µM. 0.99% of 340,000 active. AID 504766;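 active = inhibition above the mean over all tested compounds plus 3 SD, cut at about 4.2% in these data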;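 note: 0% = DAX1-transfected cells with DMSO and 100% = empty-vector control cells with DMSO; inhibition shows as a rise in luminescence from relieved DAX1 repression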
Target sequence (P51843 207-470 limits assumed): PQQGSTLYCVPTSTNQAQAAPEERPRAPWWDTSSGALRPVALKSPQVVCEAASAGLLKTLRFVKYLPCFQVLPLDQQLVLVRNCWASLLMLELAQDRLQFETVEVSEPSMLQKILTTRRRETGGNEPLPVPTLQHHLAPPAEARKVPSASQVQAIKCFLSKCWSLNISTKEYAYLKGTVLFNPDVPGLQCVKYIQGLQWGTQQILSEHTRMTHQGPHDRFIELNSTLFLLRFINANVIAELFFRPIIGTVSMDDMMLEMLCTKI
DAX1 inh-2 – inhibitors of DAX1 repression of SF-1 activated StAR promoter | HEK293T StAR-luciferase reporter, SF-1/DAX-1 repression relief | inhibition, % at 6.8 µM | 1.1% of 370,000 active | AID 652010;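 active = inhibition above the mean over all tested compounds plus 3 SD, cut at about 3.6% in these data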;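 note: 0% = DAX-1 cells with DMSO and 100% = cells lacking DAX-1 with DMSO; higher inhibition means more luminescence from relief of DAX-1 repression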
NR1D1 modulator – modulators of human Rev-erb alpha DNA binding; activity, % at 10 µM; Rev-erbα–FITC-DNA binding, fluorescence polarization, 90 min; 0.79% of 370,000 active; AID 1259318;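 active = activity above about 14%, limit read from the data; passing the limit was not always enough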;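 note: 0% = DMSO wells with 35 nM protein and 100% = DMSO wells with 750 nM protein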
LXR ag – LXR-beta agonism as hcDAF-12 counter-screen. shares compounds with hcDAF12 agonist. HEK293 Gal4-LXR tk-luc reporter, luminescence, 24 h; normalized: DMSO 0%, positive control 100%. activation, % at 6.8 µM. 3,400 tested, under 10 active;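 active = mean percent activation of the reporter above a cutoff set as the average over tested compounds plus their standard deviation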
hcDAF12 conf – confirmation of H. contortus DAF-12 agonists. 61% of 3,400 active. activation, % at 6.8 µM. shares compounds with hcDAF12 agonist. HEK293 hcDAF-12 lit1-tk-luc reporter, luminescence; % of Δ7-dafachronic acid response. AID 743032;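 active = mean activation across triplicate tests above the threshold derived from the earlier primary screen, cut at about 5.5% in these data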;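 note: 0% = DMSO only wells and 100% = 3 µM Δ7-dafachronic acid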
* = called active by the depositor; x = no result shown. Rows were chosen to be rich in hits. Some 4.8% of all compounds tested hit in one or more screens of this group.

SMILES	hcDAF12 agonist	hgDAF-12 ag	ssDAF-12 act	DAX1 inh-1	DAX1 inh-2	NR1D1 modulator	LXR ag	hcDAF12 conf
CC(C)NC(=O)N(C)C[C@H]1OCc2cn(nn2)CCCC(=O)N([C@H](C)CO)C[C@@H]1C	0	-1	-1	x	2	-1	x	x
Oc1[nH]c2ccccc2c1C=Nc1ccc2c(c1)OCCO2	8.4*	13*	1	2	3	-1	1	6.9*
CCC(C)c1ccc(Nc2ncccc2C#N)cc1 (stereo not given)	7.7*	7	0	1	0	5	1	8.6*
NC(=O)c1ncn([C@@H]2O[C@H](C(=O)N[C@H](Cc3ccccc3)C(=O)O)[C@@H](O)[C@H]2O)n1	2	-7	-1	x	0	6	x	x
CC/C(=N/NC(=O)c1ccc2c(c1)OCO2)c1ccccc1O	14*	4	1.1*	4.9*	0	2	0	0
O=C(O)c1ccccc1-c1noc(-c2ccccc2F)n1	7.3*	12*	0	x	x	0	1	5
COc1ccc(OCc2cc(C(=O)N(C)Cc3nnc(C)o3)no2)c(Cl)c1	6.6*	10	0	1	1	1	1	3
CC(C)C[C@H]1COc2cccc(N3CCCC3)c2S(=O)(=O)N1C	-3	-2	-1	x	0	-1	x	x
Cc1ccc(NN=C2c3ccccc3-c3ccccc32)cc1	11*	9	0	2	1	0	0	9.0*
COCc1c(C(=O)Nc2nc(C)cs2)oc2ccccc12	6.8*	3	0	-2	0	4	0	5.7*
COc1ccccc1OC(C)C(=O)Nc1nc(-c2ccc(S(=O)(=O)N3CCOCC3)cc2)cs1 (stereo not given)	-3	-3	-2	-2	-1	5	x	x
COc1ccc(-n2c(SCC(=O)Nc3ccc(C(N)=O)cc3)nc3c([nH]c4ccccc43)c2=O)cc1OC	9.7*	-2	0.9*	0	3	7	0	8.8*
CN(Cc1ccccc1)C(=O)OCc1cn(Cc2ccccc2)nn1	-1	-2	-2	x	0	0	x	x
COc1ccc(CN2CCC(CNC(=O)NC(C)C)CC2)cc1	0	-3	-1	x	1	0	x	x
O=C(c1ccncc1)N1CC[C@H]2[C@H](CCCN2Cc2ccccc2)C1	-2	2	-1	x	1	-8	x	x
O=C(O)c1ccc(-c2noc(-c3ccccc3F)n2)cc1	6.8*	8	0	-3	2	-7	2	7.0*
CC(OC(=O)COc1ccc(C#N)cc1)C(=O)c1ccccc1 (stereo not given)	-1	1	-1	1	1	-2	x	x
CC(=O)OCC(=O)[C@@]1(O)CCC2C3CCC4=CC(=O)C=C[C@]4(C)[C@@]3(Cl)[C@@H](Cl)C[C@@]21C (stereo not given in full)	x	x	x	x	x	-3	x	x
O=C(COC(=O)c1cccc(C(=O)OCC(=O)c2ccc(Br)cc2)n1)c1ccc(Br)cc1	-2	0	-1	0	1	18	x	x
O=C(O)Cc1ccc(N=Nc2c(O)c(C(=O)O)cc3ccccc23)cc1	6.8*	10	0	1	0	-7	0	1
COc1ccc(C(=O)NCc2ccc(-c3nc4ccccc4s3)cc2)cc1	-1	7	-1	-1	0	1	x	x
C[C@H]1[C@@H](NC(=O)C(c2ccccc2)c2ccccc2)CC[C@@]23CCCN2C(=O)CCC[C@@H]13	-2	0	-1	x	x	1	x	x
COc1ccc2ccccc2c1C=Nn1c(-c2n[nH]c3c2CCC3)n[nH]c1=S	-1	0	-1	x	1	5	x	x
Cc1ccc(S(=O)(=O)N/N=C\C=C\c2ccccc2)cc1	6.7*	3	-1	0	1	-2	0	0
N#Cc1c(NC(=O)c2ccc([N+](=O)[O-])o2)sc2c1CCC2	8.1*	7	1.0*	-2	0	-4	1	5
SMILES	hcDAF12 agonist	hgDAF-12 ag	ssDAF-12 act	DAX1 inh-1	DAX1 inh-2	NR1D1 modulator	LXR ag	hcDAF12 conf
CN(Cc1cnccn1)C(=O)C1CCC(=O)N(CCc2ccccc2)C1 (stereo not given)	-1	-1	-1	1	1	6	x	x
C/C(=N\NS(=O)(=O)c1ccc([N+](=O)[O-])cc1)c1c[nH]c2ccccc12	11*	1	0	1	-1	-4	0	2
Clc1ccccc1OCc1nc(-c2ccc(Br)o2)no1	6.7*	3	-1	0	1	-2	0	3
Cc1cc(NC(=O)COC(=O)c2cccc(OCc3ccccc3)c2)no1	0	1	0	4	0	0	x	x
COc1ccccc1-c1nc(-c2ccccn2)no1	8.6*	8	0	-3	3	-3	1	10*
Cc1c(Cc2ccccc2)c(=O)oc2c(C)c(OC(C)C(=O)NCC3CCC(C(=O)O)CC3)ccc12 (stereo not given)	1	-3	-1	3	1	-6	x	x
CC(C)C(C#CC1CC1)NCc1ccc2c(c1)OCO2 (stereo not given)	-3	-3	-2	x	0	-1	x	x
CCC(=O)Nc1ccc(/C(C)=N/NC(=O)c2c(Br)c(C)nn2C)cc1	0	0	-1	1	0	1	x	x
COC(=O)c1ccc(CSc2nnc(C)n2N)o1	15*	0	-1	1	0	-3	0	-1
CN=C1S/C(=C/c2cc(C)n(Cc3ccccc3)c2C)C(=O)N1C	-2	0	-1	x	x	2	x	x
CCCN1CCN(CCCNC(=O)CCn2nc(-c3ccccc3)ccc2=O)CC1	-1	4	-1	1	0	-5	x	x
COc1ccccc1C(=O)NNC(=O)c1cccc(O)c1	10*	7	2.6*	1	3	-3	1	15*
Cc1ccc(-c2nn(C)c(=O)c3ccccc23)cc1S(=O)(=O)N1CCOCC1	0	1	-1	1	0	-1	x	x
COc1ccc(CN=Cc2[nH]c3ccc(Br)c(Cl)c3c2O)cc1	1	3	0	-1	-1	0	x	x
Cc1cc(C)n(-c2nc(C)nc3c2cnn3-c2ccccc2)n1	10*	-1	0	1	0	14	0	7.8*
Cn1nccc1C(=O)Nc1ccc(Cl)cc1	0	1	0	0	1	-2	x	x
